PubChem BioAssay (NCI)
About 83,000 compounds went through this panel and 20% of them were active in at least one assay; those are over-represented in the sample as a whole.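 Negative percent growth values reflect cell death: -40 means 40% of the cells present at the start died, and -100 means all died.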 A number with no mark means an inactive call. Activity calls are given as the source filed them. The calls were made as follows: active = growth percent below 10; inactive = the rest.

Tests used:
Experiment in all cases: NCI-60 one-dose screen, 48 h (100 = growth as untreated, 0 = no growth, -100 = all killed)
Conditions in all cases: 10 µM unless noted
HCT-15 colon = system: HCT-15 colon
HT29 colon = system: HT29 colon
SNB-75 CNS = system: SNB-75 CNS
SNB-19 CNS = system: SNB-19 CNS
U251 CNS = system: U251 CNS
PC-3 prostate = system: PC-3 prostate
UACC-62 melanoma = system: UACC-62 melanoma
LOX IMVI melanoma = system: LOX IMVI melanoma
SK-MEL-28 melanoma = system: SK-MEL-28 melanoma
SK-MEL-2 melanoma = system: SK-MEL-2 melanoma
EKVX NSCLC = system: EKVX NSCLC
SN12C renal = system: SN12C renal
UO-31 renal = system: UO-31 renal
TK-10 renal = system: TK-10 renal
ACHN renal = system: ACHN renal
CAKI-1 renal = system: CAKI-1 renal
CCRF-CEM leukemia = system: CCRF-CEM leukemia
MOLT-4 leukemia = system: MOLT-4 leukemia
A498 renal = system: A498 renal
SK-MEL-5 melanoma = system: SK-MEL-5 melanoma

| Compound | growth (HCT-15 colon) | growth (HT29 colon) | growth (SNB-75 CNS) [%] | growth (SNB-19 CNS) | growth (U251 CNS) | growth (PC-3 prostate) | growth (UACC-62 melanoma) | growth (LOX IMVI melanoma) | growth (SK-MEL-28 melanoma) | growth (SK-MEL-2 melanoma) | growth (EKVX NSCLC) | growth (SN12C renal) | growth (UO-31 renal) | growth (TK-10 renal) | growth (ACHN renal) | growth (CAKI-1 renal) | growth (CCRF-CEM leukemia) | growth (MOLT-4 leukemia) | growth (A498 renal) | growth (SK-MEL-5 melanoma) |
| --- | --- | --- | --- | --- | --- | --- | --- | --- | --- | --- | --- | --- | --- | --- | --- | --- | --- | --- | --- | --- |
| Clc1ccc2c(c1)c(-c1ccccc1)nc1nncn12 | 108% | 104% | 98.3 | 109% | 105% | 111% | 113% | 102% | 121% | 102% | 109% | 104% | 90.8% | 114% | 117% | 105% | 101% | 96.7% | – | – |
| COc1cc(/C=C2\C(=O)N(Cc3ccc(Cl)cc3)c3ccccc32)cc(OC)c1OC | -37.7% (active) | 8.97% (active) | 12.5 | 50.3% | 3.6% (active) | 38.6% | – | -57.1% (active) | -42.6% (active) | 90.2% | 88.8% | 24.9% | 26.6% | 20.5% | 40.6% | 24.6% | -3.04% (active) | 8.46% (active) | 26.2% | – |
| CN(Cc1ccccc1)c1nc(Cl)c(C2CC(c3ccc(Cl)cc3)=Cc3[nH][nH]c(=O)c32)s1 (centres undefined) | 90.1% | 112% | 88.1 | 104% | 93.4% | 79.7% | – | 79.9% | 103% | 99.7% | 99.6% | 89.4% | 69.2% | 99.1% | – | 86.2% | 106% | 96.3% | 111% | – |
| O=C(Nc1cccc(Cl)c1)Oc1c(Br)c(Br)c(Br)c(Br)c1Br | 98.2% | 91.8% | 90 | 101% | 91.9% | 59.5% | 82.1% | – | 93.1% | 79% | 92.1% | 92.7% | 74.9% | 99.9% | 104% | 90.5% | 87.9% | 99.7% | 78.3% | – |
| COc1ccc(C2CC(c3cccc(Nc4ccncc4)c3)=NN2c2ccc(Cl)cc2)cc1 (centres undefined) | -53.3% (active) | -20.2% (active) | 54.9 | 90.4% | -40% (active) | 30.9% | 97% | -80.5% (active) | -80.7% (active) | 80.4% | 83.8% | 63.7% | 47.6% | 59.1% | 46.7% | 24.5% | 4.44% (active) | -7.16% (active) | 70.1% | – |
| COC(=O)C(c1ccccc1)C(CC(=O)c1ccccc1)c1ccccc1 (centres undefined) | 97.1% | 79.1% | 83.2 | 101% | 92.2% | 62.3% | 88.7% | 82.7% | 91.8% | 85.5% | 58.3% | 102% | 75% | 92.4% | 86.6% | 74.8% | 84.7% | 71% | – | – |
| O=C1/C(=C/c2ccc(O)cc2)COc2ccc(-c3ccccc3)cc21 | 48.1% | 27.1% | 90.4 | 109% | 63.6% | 60% | 88.4% | – | 117% | 66.9% | 105% | 76.2% | 42.9% | 83.9% | 86% | 132% | -25.2% (active) | -22.5% (active) | 100% | – |
| CCOC(=O)c1c(SC)nn(-c2cc(=O)[nH]c3ccc(Br)cc23)c1N | 106% | 107% | – | 101% | 94.1% | 94.2% | 102% | 90.1% | 117% | 99% | 88.2% | 108% | 81% | 110% | 98.3% | 87.2% | 111% | 111% | 110% | 101% |
| CCN1C(=O)N(CC)C2C1NN=c1s/c(=C3\C(=O)Nc4ccccc43)c(=O)n12 (centres undefined) | 26.8% | 5.74% (active) | – | 36.5% | 31.4% | 22.6% | 30.9% | 42.2% | 53% | 37.6% | 65.3% | 34% | 42.9% | 60.5% | 43% | 35.5% | – | 46.1% | -26.6% (active) | 19.5% |
| CCN(CC)CCCC(C)Nc1cc(-c2cccc(OC(F)(F)F)c2)nc2ccc(N3CCCC3)cc12 (centres undefined) | -14.1% (active) | -24.1% (active) | – | 24.2% | -58.4% (active) | 14.3% | – | -80.5% (active) | -93% (active) | -71.2% (active) | 49.9% | 38.1% | 23.7% | 12.2% | – | -53% (active) | -22.4% (active) | 2.34% (active) | 29.4% | -98.1% (active) |
| Clc1nc(Cl)c2ncn(CC3(Cn4cnc5c(Cl)nc(Cl)nc54)COC3)c2n1 | -89.9% (active) | -70.1% (active) | – | -99.1% (active) | -95.9% (active) | -98.4% (active) | -92.4% (active) | -89.2% (active) | -97.9% (active) | -76% (active) | -71.6% (active) | -86.6% (active) | -97.7% (active) | -93.2% (active) | -98.7% (active) | -87.8% (active) | – | -66.8% (active) | -88.6% (active) | -96.2% (active) |
| CC(=O)c1c[nH]c2ccc(-c3ccnc(Nc4ccc(NC(=O)C5CCCC5)c(CN5CCOCC5)c4)n3)cc12 | -21.9% (active) | 6.97% (active) | – | -6.49% (active) | 10.7% | 2.51% (active) | -90.1% (active) | – | -62.4% (active) | -54.3% (active) | -47.3% (active) | -8.98% (active) | 2.12% (active) | 0.0909% (active) | -5.66% (active) | 0.231% (active) | -11.5% (active) | -16.2% (active) | -85.1% (active) | -74.6% (active) |
| CN1CCN(CCCNc2nccc(-c3c(-c4ccc(F)c(O)c4)nc4sccn34)n2)S1(=O)=O | 108% | 57.7% | – | 114% | 106% | 86.9% | 11.5% | 50.7% | 12.8% | -1.07% (active) | 106% | 85.1% | 110% | 133% | 82.4% | 95.5% | 76% | 82.5% | 134% | 72.6% |
| Cc1cc(C)n(Nc2nc3ccccc3[nH]c2=O)c(=O)c1C#N | 102% | 110% | – | 93.1% | 95.4% | 94.8% | 94.8% | 91.5% | 104% | 108% | 88.2% | 89.8% | 78.8% | 111% | 94.1% | 89.9% | 109% | 96.7% | – | 95.3% |
| CCn1cc(C2NC(=O)c3ccccc3N2)c2cccc(C)c21 (centres undefined) | 18.6% | -22.9% (active) | – | 32.9% | 3.94% (active) | 22% | 27.6% | 29.2% | 56.5% | 2.54% (active) | 29.4% | 23.9% | 38.7% | 33.6% | 26.8% | 32.6% | -3.39% (active) | 10.9% | -17.4% (active) | 16.8% |
| COc1ccc(Cn2nc3c(c2-c2cc(OC)c(OC)c(OC)c2)-c2oncc2CC3)cc1 | 73.2% | 90.4% | – | 91.4% | 94.4% | 80.6% | 86.1% | 80.9% | 91.1% | 103% | 85.6% | 93.5% | 65.8% | 96.2% | 91.9% | 65.2% | 103% | 77.9% | 80.3% | 70.9% |
| CCCCCN1C=C/C(=C\C(=O)N(C)c2cccc3ccccc23)c2ccccc21 | 101% | 90% | – | 99.7% | 95.8% | 94.4% | 87.4% | 97.8% | 107% | 109% | 89.1% | 100% | 82.5% | 105% | 104% | 89.8% | 89.5% | 99% | – | 98.3% |
